Most compounds without a hit are left out; they make up all but 8.7% or so of the library.
AMA1 RON2 block: disrupts binding of P. falciparum AMA1 to RON2; AlphaScreen AMA1-biotinylated RON2 peptide binding; Potency, µM (top dose mostly 58.2 µM), inactives show at the top dose activity change, negative = inhibition, hits mostly inhibitors; hit rate 0.2% among 360,000; AID 720542;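 also: 0% = vehicle wells and -100% = peptide control; nearly all actives have a fitted effect of over 45% in size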
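AMA1 (3D7) with his tag at 25 nM final met compounds first, then biotinylated RON2 peptide at 25 nM; detection used donor plus acceptor beads, 10 µg/mL apiece, read by AlphaScreen after 30 min at room temperature.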
Vaccinia Venus: vaccinia inhibition (Venus reporter) | Potency, µM (top dose mostly 36.5 µM), without a hit: at the top dose activity change, negative = inhibition, most hits filed as inhibitors | AID 720580 | Vaccinia virus Venus reporter expression, fluorescence | hit rate 0.46% among 330,000; calls by dose curve; tested in A549 cells; also: nearly all actives have a fitted effect of over 30% in size
Pf growth 48h: P. falciparum growth inhibition at 48 hours (one generation). P. falciparum luciferase growth in erythrocytes, 48 h. Potency, µM (highest dose often 28.7 µM), for the others: at the top dose activity change, negative = inhibition, hits mostly inhibitors. hit rate 5.9% among 310,000. AID 504832
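Parasite viability was followed by luminescence of a genomically integrated firefly luciferase. Cultures held 0.1% parasitemia at 2% hematocrit (final), incubated under 5% CO2 at 37 C.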
Vaccinia mCherry: inhibitors of vaccinia virus infection (mCherry reporter signal); Potency, µM (series often up to 36.5 µM), without a hit: at the highest dose activity change, negative = inhibition, actives largely listed as inhibitors; Vaccinia virus mCherry reporter infection, fluorescence; AID 720579; hit rate 0.63% among 310,000; calls by dose curve; tested in A549 cells; also: nearly all actives have a fitted effect of over 35% in size
Pf growth 96h: P. falciparum growth inhibition at 96 hour, primary screen for plastid delayed-death inhibitors; hit rate 6.9% among 320,000; P. falciparum luciferase reporter growth, 96 h; AID 504834; Potency, µM (highest dose often 28.7 µM), for inactives: at the highest dose activity change, negative = inhibition, actives largely listed as inhibitors
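Delayed-death screen, second-generation endpoint: infected erythrocytes, 2% hematocrit, 0.05% parasitemia final; 96 hours at 37 C, 5% CO2; luciferase detection reagent; luminescence decrease equals reduced growth.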
* marks the source's active call; other numbers are inactive results; i = inactive; ? = inconclusive; · = no result given; [ ] = remark or other dose. Unless noted, calls follow the shape of the dose curve; as a rule, active = well fitted curve in the direction sought with a large enough effect; inconclusive = small, poorly fitted or top-dose-only effect, or another doubt; inactive = no such curve, though single readings can be large; an effect the other way counts as inactive or inconclusive. Unless noted, % is scaled to controls: 0 for no effect and ±100 for the full control effect; potency is read from the fitted curve at half-maximal effect.

SMILES | AMA1 RON2 block | Vaccinia Venus | Pf growth 48h | Vaccinia mCherry | Pf growth 96h
O=C(CCn1nc(-c2ccccc2)ccc1=O)N1CCOCC1 | -9% | -5% | 5% | -9% | 1.3µM*
COc1ccccc1OCCNC(=O)c1cccc(S(=O)(=O)N2CCN(Cc3ccccc3)CC2)c1 | 76% | · | ? | · | -26%
c1ccc(-c2csc3ncnc(Sc4nnnn4-c4ccccc4)c23)cc1 | · | -29% | · | ? | ·
C[n+]1ccc(/C=C/c2ccccc2O)c2ccccc21 | -5% | -13% | 10µM* | -12% | ?
COc1cc(N2CCCC2)c(OC)cc1/C=C(/C#N)c1cccc(F)c1 | ? | 15% | 10µM* | 0% | ·
COc1ccccc1COc1ccc2c(C)c(CC(=O)O)c(=O)oc2c1C | -10% | · | 1% | · | 6.6µM*
COc1ccc(C(CCNCc2ccc(OC(C)C)cc2)c2ccccc2OC)cc1 (stereo not given) | -12% | · | 12µM* | · | 12µM*
CC(C)Oc1ccc(C(CC(=O)O)c2ccc(F)cc2)cc1 (stereo not given) | -4% | 4% | 145% | 17% | 66%
CCC(C)COC(=O)C(C#N)c1nc2ccccc2nc1N1CCCCC1 (stereo not given) | 10% | · | ? | · | -99%
CC[C@H]1CN2CCC1C[C@H]2[C@H](O)c1ccnc2ccc(OC)cc12 (stereo not given in full) | 1% | -8% | 0.093µM* | -14% | 0.052µM*
Cc1ccc(NC(=O)c2ccc(NCCc3ccccc3)c([N+](=O)[O-])c2)cc1F | -25% | -1% | 0% | -10% | 8.3µM*
CCCN1C(=O)/C(=N\OCC(=O)Nc2ccc(C(C)C)cc2)c2ccccc21 | -6% | -15% | 52% | i | 34%
COc1ccc(-n2c(SCC(=O)Nc3cc(C)on3)nc3c([nH]c4ccccc43)c2=O)cc1OC | 21% | -18% | 10µM* | -19% | 6.6µM*
COc1cc(C)nc(N2CCCC(C(=O)NC3CCC(C)CC3)C2)n1 (stereo not given) | -3% | -15% | 28% | i | 2.9µM*
COCCCNc1ncnc2sc(C(=O)N3CCCCC3)c(C)c12 | · | 0% | · | -9% | ·
CS(=O)(=O)Nc1ccc(C(=O)NCCSCc2ccccc2)cc1 | -15% | -18% | ? | i | 13µM*
COc1ccc(CCNC(=O)CSc2nc(O)cc(=O)[nH]2)cc1OC | -9% | · | 3.3µM* | · | 43%
COc1ccc(NC(=O)CN(C)C(=O)c2ccccc2CCc2ccccc2)cc1 | -21% | -15% | ? | ? | -6%
O=C(COc1ccccc1F)Nc1ccc(Cl)c(-c2nc3ccccc3[nH]2)c1 | · | -18% | · | 6% | ·
CCc1ccc(NC(=O)C(C)n2nnc3sc(-c4ccccc4)cc3c2=O)cc1 (stereo not given) | · | -2% | · | -7% | ·
COc1ccc(CCNCc2ccc(F)cc2)cc1OC | 2% | -10% | 9% | i | ·
Cc1ccc(-n2nc3c(=O)n(CC(=O)NCCc4ccc(Cl)cc4)nc(C)c3c2C)cc1 | 5% | · | 20% | · | 0.93µM*
CCc1nnc(NC(=O)CCC(=O)N2CCN(Cc3ccc(Cl)cc3)CC2)s1 | -2% | ? | ? | · | ·
COc1ccc(-c2onc(C)c2C)cc1S(=O)(=O)NCc1ccco1 | · | -20% | · | -7% | ·
Cc1ccccc1Oc1nc2c(C)cccn2c(=O)c1/C=C(\C#N)C(=O)NC1CCS(=O)(=O)C1 (stereo not given) | -1% | -9% | 5.9µM* | i | 12µM*
SMILES | AMA1 RON2 block | Vaccinia Venus | Pf growth 48h | Vaccinia mCherry | Pf growth 96h
CC(=O)c1cc2c(ccc3ccccc32)oc1=O | -5% | -5% | 10% | i | 2.3µM*
CCc1ccc2c(c1)C(c1cccs1)=NNC(c1cccnc1)=N2 | -11% | · | ? | · | ?
Cc1nc2ncnn2c(C)c1CCC(=O)N1CCCCC1 | 1% | -18% | · | -13% | 89%
CCN1C(=O)/C(=C/N2CC(C)CC(C)C2)SC1=S (stereo not given) | 0% | -2% | 58% | 2% | -5%
C=C1C(=O)OC2C1CCC(C)=C1C(=O)C3OC3(C)C12 (stereo not given) | -1% | ? | · | 11µM* | ·
O=C(O)[C@@H]1CCCC[C@@H]1C(=O)N1CCc2ccccc2C1CN1C(=O)c2ccccc2C1=O (stereo not given in full) | 8% | ? | · | ? | -23%
Cc1ccc(/C=C/C(=O)O)cc1S(=O)(=O)N(CCO)CCO | 14% | -14% | -12% | -21% | 9.3µM*
COc1ccc(C(CNC(=O)c2cccc(Br)c2)N2CCCC2)cc1 (stereo not given) | 2% | · | · | · | ?
CCOC(=O)c1ccccc1NC(=O)CSc1cn(CC(=O)N2CCOCC2)c2ccccc12 | · | -3% | · | -12% | ·
O=C(COc1ccc(Br)cc1)c1ccc2c(c1)CCCC2 | 73% | -10% | 33% | · | 8.3µM*
CC(C)(C)C1=CC(=Nc2ccccc2N)C=C(C(C)(C)C)C1=O | 11µM* | -9% | 0% | -15% | 3%
CN(C(=O)c1cccc(N2C(=O)C3CC=CCC3C2=O)c1)C1CCCCC1 (stereo not given) | -5% | -8% | ? | -10% | 10µM*
CCOC(=O)c1c(C)[nH]c(CCC(=O)Nc2cc(Cl)ccc2OC)c1C | · | -13% | · | -4% | ·
O=S(=O)(NCc1ccccc1)c1ccc(S(=O)(=O)N2CCCCC2)cc1 | -10% | · | 15% | · | 5.2µM*
Cc1nc(-c2ccc(F)cc2)c(CC(=O)N(C)CC(=O)Nc2ccccc2Cl)s1 | 6% | -15% | -15% | -25% | 13µM*
CC(=O)Nc1ccc(NC(=O)C(C)OC(=O)C2(c3ccc(Cl)cc3)CCCC2)cc1 (stereo not given) | -4% | -14% | 9.3µM* | -3% | 12µM*
COc1ccc(-n2nc(C(=O)NCC(=O)N3CC(C)CC(C)C3)c3ccccc3c2=O)cc1OC (stereo not given) | 1% | 10% | 5.9µM* | -4% | 1.7µM*
CCOc1ccc(Oc2ccccc2NC(=O)C2=COCCO2)cc1 | -14% | -15% | ? | -27% | ?
CCOC(=O)c1ccccc1NC(=O)N1CCC(CN2CCOCC2)CC1 | · | -23% | · | i | ·
Cc1ccc(N(C(=O)Cn2nnc3ccccc32)C(C(=O)NCc2ccco2)c2cccnc2)cc1 (stereo not given) | 26% | 2% | 10µM* | · | ?
CCOC(=O)N1CCC(NC(=O)CC2C(=O)NCCN2Cc2ccccc2)CC1 (stereo not given) | 0% | -4% | 17% | -14% | 9.3µM*
COc1cc(-c2noc(-c3cc(C)[nH]n3)n2)cc(OC)c1OC | · | -10% | · | -5% | ·
COc1ccc(C(=O)CSc2nc(C)cc(=O)[nH]2)cc1C | 2% | -16% | · | i | -28%

Source: PubChem BioAssay (National Center for Advancing Translational Sciences (NCATS))
